Numbering of substitutions follows the chain as printed. In all, about 24,000 sequences were measured (“enrichment r”: median about 0.99, highest 2% from about 3.7 on). The list comes from a sample in which the highest values are over-represented; it also holds similar and randomly drawn sequences.

The chains are these.
T1: UNK ZnF1-3 (human, UniProt Q9C0B0 31-174)
T1 sequence: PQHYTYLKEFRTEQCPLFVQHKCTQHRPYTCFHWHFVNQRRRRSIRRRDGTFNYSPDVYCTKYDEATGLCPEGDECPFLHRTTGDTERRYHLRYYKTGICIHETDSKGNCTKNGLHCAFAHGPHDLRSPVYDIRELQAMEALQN

B1: chr16:18799448:18799449:-_ENSG00000134419_ENST00000563390|perfect_dup|FALSE|FALSE (ssRNA)
RNA: GGGAGUUCUACAGUCCGACGAUCCCUUCCUGUGAGGUUCACAACAAUCUUCCCAGCUCUGUGAUCAUCAAUGAUCUCAAAUUCACCAAUGUAUCCGUGCUUCAUCAUCACGGUUAAGAACCGAACGAUGACUUUAGAACAUGGCAACAGAGGAUUGAGCAUCA
B2: 99623494_99624154_931_CDS_ENSMUSG00000067567_ENSMUST00000087916|mouse|control|control (ssRNA)
RNA: GGGAGUUCUACAGUCCGACGAUCCUGAAUGGGCACAUUGACACUGUAGUACCGUCCUUUCCCCAGGCCAACAUCAGACAUGUCACCUGUUCCUGGGAAAAAUCCUGGGGAGAACUUGUGCAGGGACACAGUCAUAACCUUCGACAACAGAGGAUUGAGCAUCA
B3: 37607701_37614754_715_CDS_ENSG00000102710_ENST00000475892|human|control|control (ssRNA)
RNA: GGGAGUUCUACAGUCCGACGAUCGCUCUCAAGCAAAAGUUUGUCUUCCUGGGUCCAUUUGUGGUUAUCACUUGUUAUUGAAUGUACAUCACAAAUUAAAGUCUGCAUUGUUGGACGUAAGAGAAUGUGCCGACUUUGGUAACCCAACAGAGGAUUGAGCAUCA
B4: chr9:14812383:14812384:-_ENSMUSG00000031934_ENSMUST00000164273|mus_mus|mus_mus_mus_hu_True|68_88 (ssRNA)
RNA: GGGAGUUCUACAGUCCGACGAUCAUAGCCCAGGUAGAUACACGCUAACAGUAUAACGAUGAGUGUCACCAGCCGGCAGCUAAUGUACUUGAUGAUUAAAUUAUUAGAAUUUUUCUUUGUCUUCAAGUACUGCUCCACAAUUGGCAACAGAGGAUUGAGCAUCA
B5: chr2:183789671:183789672:-_ENSG00000061676_ENST00000360982|hu_hu|motif|central (ssRNA)
RNA: GGGAGUUCUACAGUCCGACGAUCUGGCAGGUACACUUGAAUUUCAAAAAUUUAAAACAUAUAUAAAAAGUGGUUAGGGACGGACAUUUGUAUCAACAGUUGAUAAAUGUCUAAGAUUGUUUAUUAUACAGCAGGGUACAAUGGCAACAGAGGAUUGAGCAUCA
B6: chr2:183789671:183789672:-_ENSG00000061676_ENST00000360982|hu_hu|FALSE|FALSE (ssRNA)
RNA: B5 RNA with G81U, G82A
B7: chr1:172123744:172123745:-_ENSMUSG00000026667_ENSMUST00000150821|mus_hu|motif|central (ssRNA)
RNA: GGGAGUUCUACAGUCCGACGAUCAAACGCAUUGUUCACACUUUUUAGGAAUAUAGGAAAGUGGAAAAUAAAAGUUCUUUGCGGUUCAGCAGGAAAGAGUUUAAAAGACUUGAAUGGAAAUCAGAAAUUUAGGGAUUUGAGAAACAACAGAGGAUUGAGCAUCA
B8: chr8:93522421:93522422:+_ENSMUSG00000056608_ENSMUST00000048665|mus_hu|FALSE|FALSE (ssRNA)
RNA: GGGAGUUCUACAGUCCGACGAUCAGACUGGAUCAUUGCUUGAAGAUGAAAAUCAGAAGCAGCUGGAUUGUAAGUAUCUCUAAAUUCUCCAAGUAUUUUCUCCUCAGCACCUUUUAUAAGAUAUGGAUGAUUACAACAUUUCCUCAACAGAGGAUUGAGCAUCA
B9: 142051865_142054343_4063_CDS_ENSG00000114127_ENST00000264951|human|control|control (ssRNA)
RNA: GGGAGUUCUACAGUCCGACGAUCUGACUGUACUUCAUUUUCUUUGGAGAUAUUCAAAGAUGCUAAAAAGUUCUCAAUUCCAGAGUUAGGCUGCUUAUUGGACAUUUUUUGGGACCAACACUCAGCUUUAGGACUCUUACACUCCAACAGAGGAUUGAGCAUCA
B10: chr11:44378942:44378943:+_ENSMUSG00000019189_ENSMUST00000019333|mus_mus|motif|central (ssRNA)
RNA: GGGAGUUCUACAGUCCGACGAUCUUUAAAUUUAUUAAGACAUUCAGCUAUGUCUGUCAGUCUACAUCCAAAUUUGCGGCGGAAAACAAAGGAAAACCACACCCCACAGUAGGAAUACCAAGUCUGAAAUACACUUUUUUUUGACAACAGAGGAUUGAGCAUCA
B11: chr3:102833055:102833056:+_ENSMUSG00000068823_ENSMUST00000029446|mus_mus|FALSE|FALSE (ssRNA)
RNA: GGGAGUUCUACAGUCCGACGAUCUCAGUAGUAUUUGCUGACUCUUCUUUUUUCAGCACAAGUUCCAAAGGAUGAAAGUUGCUAGUAUUUAAAAAAAGAAAAAAAAAAGAAAAAGAAAAAAAGAAAAAAAAAAGGAGAGCGAGACAACAGAGGAUUGAGCAUCA
B12: chr3:102833055:102833056:+_ENSMUSG00000068823_ENSMUST00000029446|mus_mus|motif|central (ssRNA)
RNA: B11 RNA with U82G, A83G
B13: chr19:42259214:42259215:+_ENSMUSG00000018820_ENSMUST00000165783|mus_mus|FALSE|FALSE (ssRNA)
RNA: GGGAGUUCUACAGUCCGACGAUCGCUAUAGUGACUGCUGCAGACUCAGAGACACUAGGAAAGUUGCAAGUGUAUAUUUUCUAUCUAAAUUUCUAACUAAAAUUUGCCCUGUUUUAUUCACUGGCCCAAAGGAUUCUUUUUUAACAACAGAGGAUUGAGCAUCA
B14: chr8:117878989:117878990:-_ENSG00000164754_ENST00000297338|hu_hu|hu_hu_hu_mus_True|8_8 (ssRNA)
RNA: GGGAGUUCUACAGUCCGACGAUCCCAGAGGCCCUCGUUUACUGAGGACAAAAUGUGCGUAGAACAUUUUUCUUAUUUGCUAUGAAAUAAGAAGAAACCUGGAUCUCGGCGGGGAGCCGGGAGGGGUUGGGUGGCCCGGGAGGGCAACAGAGGAUUGAGCAUCA

For the test, the target named is T1, UNK ZnF1-3. Description: nsRBNS (natural sequence RNA bind-n-seq); RBNS binding buffer (assumed for nsRBNS): 25 mM Tris pH 7.5, 150 mM KCl, 3 mM MgCl2, 0.01% Triton X-100, 500 ug/ml BSA, 20 U/ml SUPERase-In, 4 C; UNK is unkempt and MSI1 is Musashi-1; names of the RNAs are library labels; protein concentration not given here; high values mean tight binding.
The molecule B1 yielded a binding signal of 0.793 enrichment R.

B2: the binding signal amounted to 0.68 enrichment R.

On to B3, for which the binding signal was determined as 0.803 enrichment R.

In turn, B4 yielded a binding signal of 1.31 enrichment R.

As to B5, the binding signal was 6.64 enrichment R.

Molecule B6 had a binding signal of 4.06 enrichment R.

B7 had a binding signal of 3.57 enrichment R.

Regarding B8, the binding signal was 1.27 enrichment R.

B9 gave a binding signal of 0.644 enrichment R.

The molecule B10 registered a binding signal of 1.46 enrichment R.

Molecule B11 showed a binding signal of 5.11 enrichment R.

In turn, B12 displayed a binding signal of 8.15 enrichment R.

B13: the binding signal stood at 1.32 enrichment R.

For the molecule B14, the binding signal was 1.2 enrichment R.

The record behind these values is PMC12136788.
